A selection: hits, their analogues and other compounds. The true share with any hit is near 9.4%.
Pf growth 48h: Primary qHTS for delayed death inhibitors of the malarial parasite plastid, 48 hour incubation | P. falciparum luciferase growth in erythrocytes, 48 h | Potency, µM (top dose mostly 28.7 µM), usual class: inhibitors | hit rate 5.9% among 310,000 | AID 504832, 2011
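Firefly luciferase activity from engineered P. falciparum reports growth; inhibitors lower the luminescent signal. Cultures contained 2% hematocrit erythrocytes at 0.1% final parasitemia.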
AMA1-RON2 inh: qHTS for Inhibitors of AMA1-RON; Towards Development of Antimalarial Drug Lead: Primary Screen | hit rate 0.2% among 360,000 | Plasmodium falciparum AMA1 (3D7) - RON2 peptide interaction | AlphaScreen AMA1-biotinylated RON2 peptide binding | Potency, µM (highest dose often 58.2 µM), hits mostly inhibitors; note: nearly all actives have a fitted effect of over 45% in size
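AMA1 (3D7) with his tag at 25 nM final met compounds first, then biotinylated RON2 peptide at 25 nM; detection used donor plus acceptor beads, 10 µg/mL apiece, read by AlphaScreen after 30 min at room temperature.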
Pf growth 96h: Primary qHTS for delayed death inhibitors of the malarial parasite plastid, 96 hour incubation; P. falciparum luciferase reporter growth, 96 h; Potency, µM (series often up to 28.7 µM), most hits filed as inhibitors; hit rate 6.9% among 320,000
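Cell-based qHTS: luciferase-tagged P. falciparum in erythrocytes (2% hematocrit, 0.05% parasitemia final) incubated with compounds for 96 hours, 37 C, 5% CO2; luciferase detection reagent then added and luminescence measured.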
SARS PLpro yeast-1: qHTS of Yeast-based Assay for SARS-CoV PLP; Potency, µM (top dose mostly 32.9 µM), hits mostly activators; AID 485353, 2010; hit rate 0.19% among 330,000; S. cerevisiae expressing SARS-CoV PLpro, growth rescue; calls by dose curve; note: nearly all actives have a fitted effect of over 55% in size
SARS PLpro yeast-2: qHTS of Yeast-based Assay for SARS-CoV PLP: Hit Validation. calls only. AID 652038, 2013. shares compounds with SARS PLpro yeast-1. yeast expressing SARS-CoV PLpro, growth phenotype rescue. hit rate 19% among 1,000; call rule not given here
Of the large screens only hits and unclear results are named; the others gave an inactive call (follow-up assays come after a bar, where shown). Unless noted, calls come from the whole dose curve; as a rule, active = well fitted curve in the direction sought with a large enough effect; inconclusive = small, poorly fitted or top-dose-only effect, or another doubt; inactive = no such curve, though single readings can be large; an effect the other way counts as inactive or inconclusive.

Cc1ccc2[nH]c(C(=O)N/N=C/c3ccc([N+](=O)[O-])cc3)c(C)c2c1	none
CCCCCCOc1ccc(N2C(=O)CC(SCCN)C2=O)cc1 (stereo unspecified)	none
CN1C(=O)SC(Nc2cccc3ccccc23)C1=O (stereo unspecified)	SARS PLpro yeast-1 13µM | SARS PLpro yeast-2 inactive
CN1CCc2c(n(CC(O)CNCc3ccccc3)c3ccccc23)C1=O (stereo unspecified)	none
Cc1nnc(SCC(=O)NC2CCC(C)CC2)s1 (stereo unspecified)	Pf growth 48h inconclusive
O=C(Cc1cnn(-c2ccccc2)c1)c1ccc(O)c(O)c1O	SARS PLpro yeast-1 inconclusive (no result: Pf growth 48h) | SARS PLpro yeast-2 inactive
CNC(=O)COc1cccc(C(=O)NCc2ccccc2)c1	none
O=C(N/N=C/c1cc2c3c(c1O)CCCN3CCC2)c1ccccc1O	Pf growth 48h 3.3µM, AMA1-RON2 inh inconclusive, Pf growth 96h 2.6µM, SARS PLpro yeast-1 2.8µM | SARS PLpro yeast-2 inconclusive
Cc1cccc(NS(=O)(=O)c2ccc(-c3cnc(C4CC4)o3)cc2)c1C	Pf growth 48h inconclusive, Pf growth 96h 6.6µM
S=C(Nc1ccc(Cl)cc1)NC1CC2CCC(C1)N2Cc1ccccc1 (stereo unspecified)	Pf growth 48h 3.3µM
COC(=O)CCCNC(=O)CC1C(=O)NCCN1Cc1ccoc1 (stereo unspecified)	Pf growth 96h 13.1µM
COC(=O)C1=C(C)NC2=C(C(=O)CC(C)(C)C2)C1c1ccsc1 (stereo unspecified)	Pf growth 48h inconclusive, Pf growth 96h inconclusive
CC(=O)Nc1ccc(-c2ccnc3c2CC(C)(C(=O)NCCN(C)C)O3)cc1 (stereo unspecified)	none (no result: Pf growth 48h, Pf growth 96h, SARS PLpro yeast-1)
C/C(=N\N=C1\NC(=O)C(CC(=O)O)S1)c1ccccn1 (stereo unspecified)	Pf growth 48h 10µM, Pf growth 96h 1.2µM
O=C(NCCCn1ccnc1)c1ccc(-c2ccccc2)cc1	none
Cc1ccc(Cn2nc(C)c(C(=O)NCC(c3ccc(F)cc3)N3CCOCC3)c2Cl)cc1 (stereo unspecified)	Pf growth 48h 10µM, Pf growth 96h inconclusive
COC(=O)c1c(C)oc2ccc(N(C(=O)c3ccncc3)S(=O)(=O)c3ccc4ccccc4c3)cc12	none
COc1ccc(OCC(=O)NC2CCCN(Cc3ccc(Cl)cc3)C2)cc1 (stereo unspecified)	Pf growth 48h 13.1µM, Pf growth 96h inconclusive
ClCc1nnc(-c2cc3c(s2)CCCC3)o1	Pf growth 48h inconclusive, Pf growth 96h 10µM, SARS PLpro yeast-1 inconclusive | SARS PLpro yeast-2 inactive
CCn1c(SCC(=O)NC2CCCCC2)nnc1-c1ccccn1	SARS PLpro yeast-1 3.5µM | SARS PLpro yeast-2 inactive
CCCCNc1cc(C)nc(N2CCOCC2)n1	SARS PLpro yeast-1 inconclusive (no result: Pf growth 48h) | SARS PLpro yeast-2 inactive
Cc1nc2ccccc2c2nc(N)nn12	none
CCN(CC)CCn1c2c(c(SCC(=O)Nc3ccc4c(c3)OCCO4)nc1=O)CCCC2	Pf growth 48h inconclusive, Pf growth 96h 2.9µM
COc1ccc(C(=O)Oc2ccc(=O)n(-c3ccccc3)n2)cc1	none (no result: SARS PLpro yeast-1) | SARS PLpro yeast-2 active
COc1ccc(NC(=S)NC(NC(=O)c2cccc(Cl)c2)C(Cl)(Cl)Cl)c([N+](=O)[O-])c1 (stereo unspecified)	Pf growth 48h 3.3µM, Pf growth 96h inconclusive
CC(C)(C)OC(=O)NCc1ccc(NC(=O)c2nc[nH]c2C(=O)N[C@@H](Cc2ccccc2)C(=O)OC(C)(C)C)cc1	Pf growth 48h 2.33µM, Pf growth 96h 8.28µM
CCOC(=O)[C@@H]1[C@H]2COc3cc(OC)ccc3[C@@H]2N2C(=O)N(c3ccc(Br)cc3)C(=O)[C@]12C	none (no result: Pf growth 48h, Pf growth 96h, SARS PLpro yeast-1)
Cc1ccc(S(=O)(=O)CCC(=O)Nc2nc(-c3cccnc3)cs2)cc1	none
CN(C)CCCN(C(=O)c1ccc(S(=O)(=O)N2CCCCCC2)cc1)c1nc2ccc(F)cc2s1	Pf growth 48h inconclusive, Pf growth 96h inconclusive, SARS PLpro yeast-1 inconclusive | SARS PLpro yeast-2 inactive
Cc1ccccc1OCc1nc2c3cnn(C)c3ncn2n1	none (no result: Pf growth 96h)
Cc1nn(-c2ccc(N3CCOCC3)nn2)c(C)c1CCC(=O)Nc1ccc(F)cc1	Pf growth 96h inconclusive
Cc1cc(Br)c(NC(=O)COC(=O)c2ccc[n+]([O-])c2)c(Br)c1	none (no result: Pf growth 48h, Pf growth 96h)
CC(=O)Nc1ccc(-c2csc(NCc3ccco3)n2)cc1	SARS PLpro yeast-1 inconclusive | SARS PLpro yeast-2 inactive
COc1cccc(NC(=S)NCc2ccncc2)c1	Pf growth 96h 8.3µM
CC1=C(C(=O)OCc2ccccc2)C(c2ccccc2OS(=O)(=O)c2ccccc2[N+](=O)[O-])NC(=O)N1CCCC(=O)O (stereo unspecified)	none (no result: Pf growth 48h, Pf growth 96h, SARS PLpro yeast-1)
Cc1ccc(NS(=O)(=O)N2CCOCC2)cc1Cl	Pf growth 96h inconclusive
Cc1ccc2c(c1)N(S(=O)(=O)c1ccc(F)cc1)C(C(C)(C)C)CO2 (stereo unspecified)	Pf growth 48h 13µM, SARS PLpro yeast-1 inconclusive
CCOC(=O)COc1nc(OC)nc(N2CCOCC2)n1	Pf growth 96h 2.6µM
Cc1ccc(S(=O)(=O)N(C)c2ccc(OC(C)C(=O)N(C)c3ccccc3)cc2)cc1 (stereo unspecified)	Pf growth 48h inconclusive, Pf growth 96h inconclusive
Cc1ccc(S(=O)(=O)NCCC(=O)NCc2ccc3c(c2)OCO3)cc1C	SARS PLpro yeast-1 16µM (no result: Pf growth 48h) | SARS PLpro yeast-2 inactive
CCOc1ccc(Cl)cc1CNCCCSc1ncccn1	Pf growth 96h 13.1µM
O=C(CCc1nnc(-c2ccc(-c3ccccc3)cc2)o1)NCCc1ccccn1	Pf growth 96h inconclusive
CC(=O)Nc1ccc(OC(=O)Cc2ccc(Cl)cc2)cc1	none
CCN(c1ccccc1)S(=O)(=O)c1cccc(C(=O)N2CCN(S(=O)(=O)c3ccccc3)CC2)c1	Pf growth 48h inconclusive, Pf growth 96h 8.3µM
CC(=O)Oc1ccccc1C(=O)O	none (no result: SARS PLpro yeast-1)
CCOc1ccc(/C(O)=C2/C(=O)C(=O)N(c3cc(C)on3)C2c2ccc(C(=O)OC)cc2)cc1 (stereo unspecified)	none
CC(=O)N(C)C1=C(N2CCOCC2)C(=O)c2ccccc2C1=O	Pf growth 48h 2.1µM, Pf growth 96h 0.29µM
COc1cccc(NC(=S)NC2CC3CCCC(C2)N3C2CCCC2)c1 (stereo unspecified)	Pf growth 48h inconclusive
O=C(O)c1ccc2c(c1)C(=O)N(CCC1=CCCCC1)C2=O	SARS PLpro yeast-1 inconclusive
COc1cccc(C(CNC(=O)C2CCN(C(=O)Nc3ccccc3)CC2)N(C)C)c1 (stereo unspecified)	Pf growth 48h inconclusive, SARS PLpro yeast-1 inconclusive | SARS PLpro yeast-2 inactive
Cc1nc(Nc2nc(CSc3nc4ccccc4[nH]3)cc(=O)[nH]2)nc2ccccc12	Pf growth 48h inconclusive, Pf growth 96h 9.3µM
Cc1cc(C)c(OCCCCN2CCNCC2)c(C)c1	Pf growth 48h inconclusive, Pf growth 96h 3.3µM
COc1cc(NC(=S)NCC2CCCO2)c(OC)cc1Cl (stereo unspecified)	Pf growth 96h 8.28µM
COc1ccc(N(C(C)C(=O)NN=C2CCCC2)S(C)(=O)=O)cc1 (stereo unspecified)	Pf growth 96h 1.9µM, SARS PLpro yeast-1 11µM | SARS PLpro yeast-2 inactive
